Source: PubChem BioAssay (National Center for Advancing Translational Sciences (NCATS))
SARS PLpro yeast: SARS-CoV PLP inhibition in yeast. S. cerevisiae expressing SARS-CoV PLpro, growth rescue. Potency, µM (titrated, usually from 32.9 µM), inactives show top-dose activity, positive = growth rescue, actives largely listed as activators. 330,000 tested, 0.19% active; calls by dose curve; also: potency is read from the fitted curve at half-maximal effect; 0% is about no effect; nearly all actives have a fitted effect of over 55% in size
AMA1-RON2 inh: disrupts binding of P. falciparum AMA1 to RON2; AID 720542; AlphaScreen AMA1-biotinylated RON2 peptide binding; Potency, µM (series often up to 58.2 µM), for the others: at the top dose activity change, negative = inhibition, most hits filed as inhibitors; 360,000 tested, 0.2% active;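 also: potency is read from the fitted curve at half-maximal effect; 0% = vehicle wells and -100% = peptide control; nearly all actives have a fitted effect of over 45% in size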
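AMA1 (3D7) with his tag at 25 nM final met compounds first, then biotinylated RON2 peptide at 25 nM; detection used donor plus acceptor beads, 10 µg/mL apiece, read by AlphaScreen after 30 min at room temperature.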
Shiga toxin inh: blocks Shiga toxin action in Vero cells. Vero cells, Shiga toxin protein synthesis inhibition reporter. inhibition, % at 38.7 µM. 290,000 tested, 9.2% active; in the data active = inhibition mostly above about 28%, no sharp cut-off; inactive = mostly below about 43%; also: 0% is about no effect
AmpC inh detg: inhibitors of E. coli AmpC beta-lactamase with detergent. P00811. 370,000 tested, 0.041% active. AmpC hydrolysis of nitrocefin, absorbance 480 nm, 0.01% Triton. Potency, µM (top dose mostly 114 µM), without a hit: at the highest dose activity change, negative = inhibition, usual class: inhibitors;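 also: potency is read from the fitted curve at half-maximal effect; 0% = no-compound wells and -100% = no-enzyme wells; nearly all actives have a fitted effect of over 25% in size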
Target sequence (P00811 whole entry, looked up): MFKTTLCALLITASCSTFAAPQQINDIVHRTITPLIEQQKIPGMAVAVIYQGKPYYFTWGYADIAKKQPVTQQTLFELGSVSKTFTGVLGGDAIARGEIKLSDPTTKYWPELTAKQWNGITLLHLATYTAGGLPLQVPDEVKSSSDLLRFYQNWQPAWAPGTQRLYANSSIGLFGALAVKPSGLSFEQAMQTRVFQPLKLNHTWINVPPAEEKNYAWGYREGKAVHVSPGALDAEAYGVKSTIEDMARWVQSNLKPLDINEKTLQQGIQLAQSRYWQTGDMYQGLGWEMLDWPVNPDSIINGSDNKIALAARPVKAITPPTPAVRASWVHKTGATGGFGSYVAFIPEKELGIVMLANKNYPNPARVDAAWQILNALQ
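20 mM phosphate pH 7.0 + 0.01% (detergent screen) or 0.0001% Triton X-100; 5.3 nM AmpC reagent; cpd preinc 15 min RT; nitrocefin (800 uM stock) to start; A480 q20 s × 4 min; Activity was normalised to no-enzyme and no-compound control wells.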
AmpC inh no detg: blocks E. coli AmpC beta-lactamase in detergent-free assay; P00811; AmpC nitrocefin hydrolysis, absorbance 480 nm, 0.0001% Triton; Potency, µM (series often up to 57.1 µM), without a hit: top-dose activity change, negative = inhibition, actives largely listed as inhibitors; 330,000 tested, 0.52% active; AID 485341;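 also: potency is read from the fitted curve at half-maximal effect; plate controls were no compound for no effect and no enzyme for full effect; nearly all actives have a fitted effect of over 20% in size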
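AmpC (5.3 nM in the dispensed reagent) in 20 mM phosphate pH 7.0 with 0.01% (detergent screen) or 0.0001% Triton X-100 was preincubated with compounds for 15 min at room temperature. Nitrocefin was then added from an 800 uM solution, and hydrolysis was followed at 480 nm.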
CHX counter: counter-screen for Shiga toxin inhibitors: cycloheximide protein synthesis inhibition; cell reporter, cycloheximide protein synthesis inhibition counterscreen; 300,000 tested, 12% active; max response, %; in the data active = max response mostly above about 13%, no sharp cut-off; inactive = mostly below about 14%; also: read at 38.3 µM for the half of the compounds with a filed dose; 0% is about no effect
* = called active by the depositor; [ ] = another dose, or the depositor's remark. The entries come from a sample that favours hits as a whole. Unless noted, calls follow the shape of the dose curve; as a rule, active = well fitted curve in the direction sought with a large enough effect; inconclusive = small, poorly fitted or top-dose-only effect, or another doubt; inactive = no such curve, though single readings can be large; an effect the other way counts as inactive or inconclusive.

For CCC(NC(=O)Cc1c(C)c2cc3c(cc2oc1=O)OC(C)(C)CC3)C(=O)O (centres undefined) the results were SARS PLpro yeast -1.5%, AMA1-RON2 inh -6.3%, Shiga toxin inh 22.5, AmpC inh detg -3.0%, AmpC inh no detg -11.0% and CHX counter 21.4*.
`O=C1c2ccccc2C(Nc2ccccc2)N1Cc1ccc2c(c1)OCO2` (centres undefined) gave SARS PLpro yeast -8.4%, AMA1-RON2 inh inconclusive, Shiga toxin inh -9.1, AmpC inh detg 8.5%, AmpC inh no detg -25.5% and CHX counter 8.4.
C[C@H]1CCC(=O)N(CCSc2ccc(Br)cc2)CC1 was read as SARS PLpro yeast 3.9%, AMA1-RON2 inh 12.6%, AmpC inh detg 1.1% and AmpC inh no detg 19.2%.
Screening CCN(C(=O)c1ccco1)c1nnc(-c2ccc(OC)cc2)s1 returned SARS PLpro yeast -0.8%, AMA1-RON2 inh -14.9%, Shiga toxin inh active, AmpC inh detg -9.8%, AmpC inh no detg -14.1% and CHX counter 29.6*.
For Cn1nc(C(F)(F)F)cc1-c1ccc(S(N)(=O)=O)s1 the results were SARS PLpro yeast 0.7%, AMA1-RON2 inh 1.0%, Shiga toxin inh 67.8*, AmpC inh detg -4.3%, AmpC inh no detg -19.5% and CHX counter 38.3*.
C/C(=N\NC(=O)c1cc(Br)ccc1O)c1cccc(NC(=O)c2ccccc2F)c1 was read as SARS PLpro yeast -10.2%, AMA1-RON2 inh 66.9%, Shiga toxin inh 43.3*, AmpC inh detg -1.7%, AmpC inh no detg inconclusive and CHX counter 18.8.
For O=C(CSc1nnc(Cn2nnc3ccccc32)o1)Nc1cccc(Cl)c1 the results were SARS PLpro yeast -2.1%, AMA1-RON2 inh 11.2%, Shiga toxin inh -7.0, AmpC inh detg -1.5%, AmpC inh no detg -36.3% and CHX counter -3.0.
`O=C(Nc1nccs1)c1ccc(-c2ccccc2Cl)o1` gave SARS PLpro yeast -18.1%, AMA1-RON2 inh -6.7%, Shiga toxin inh 76.3*, AmpC inh detg -6.7%, AmpC inh no detg -41.2% and CHX counter 44.1*.
`COc1cccc(CC(=O)Nc2nc3ccccc3[nH]2)c1` gave SARS PLpro yeast -0.1%, AMA1-RON2 inh 13.2%, Shiga toxin inh 65.5, AmpC inh detg 4.1%, AmpC inh no detg -9.4% and CHX counter 24.4*.
`Cc1cc(OCCN2CCOCC2)ccc1Cl` gave SARS PLpro yeast -7.0%, AMA1-RON2 inh 5.9%, Shiga toxin inh 137.7*, AmpC inh detg -11.8%, AmpC inh no detg -4.5% and CHX counter 31.7*.
`CCc1ccccc1N/N=C(/C)c1c(O)cc(C)oc1=O` gave SARS PLpro yeast -6.7%, AMA1-RON2 inh -2.9%, Shiga toxin inh -6.3, AmpC inh detg inconclusive, AmpC inh no detg -17.7% and CHX counter 1.1.
For COc1ccc([C@H]2/C=C\CN(S(=O)(=O)/C=C/c3ccccc3)[C@@H](C)C(=O)N2Cc2ccc(F)cc2)cc1 the results were AMA1-RON2 inh -6.0%.
Screening CC1(C)CN(C2CCCCC2)C(=O)[C@H]1CC(=O)Nc1ccc(Br)cc1 returned AMA1-RON2 inh -2.9%.
`O=C(CCN1C(=O)c2ccccc2C1=O)N1CCN(Cc2ccc(Cl)cc2Cl)CC1` gave SARS PLpro yeast -5.0%, AMA1-RON2 inh 6.1%, Shiga toxin inh -11.7, AmpC inh detg inconclusive, AmpC inh no detg 136.7% and CHX counter 1.8.
Screening C#CCNC(=O)c1csc([C@@H]2O[C@H](CO)[C@@H](O)[C@H]2O)n1 returned AMA1-RON2 inh 0.7%.
For CCCCN(CCCC)S(=O)(=O)c1ccc(NC(=O)c2cccs2)cc1 the results were SARS PLpro yeast -9.3%, AMA1-RON2 inh 3.3%, Shiga toxin inh -7.9, AmpC inh detg -1.0%, AmpC inh no detg -45.0% and CHX counter -5.4.
`CCN(CC)C(=O)CSc1nnc(-c2ccc(S(=O)(=O)N3CCOCC3)cc2)n1C` gave SARS PLpro yeast -0.2%, AMA1-RON2 inh -5.3%, Shiga toxin inh 4.6, AmpC inh detg -3.3%, AmpC inh no detg 1.5% and CHX counter -3.9.
`CN(C)c1ccc(C(C(=O)NCC2CCCO2)N(C(=O)c2snc(C(N)=O)c2N)c2ccccc2)cc1` (centres undefined) gave SARS PLpro yeast 3.9%, AMA1-RON2 inh -8.3%, Shiga toxin inh -7.5, AmpC inh detg 8.3%, AmpC inh no detg -9.5% and CHX counter -6.5.
For CC1CCCC(C)N1C(=O)c1cc(-c2ccc3c(c2)OCO3)on1 (centres undefined) the results were SARS PLpro yeast -2.7%, AMA1-RON2 inh -20.3%, Shiga toxin inh 77.9*, AmpC inh detg -6.1%, AmpC inh no detg 8.0% and CHX counter 53.6*.
`Cn1ncc(Br)c1C(=O)OCC(=O)Nc1nc(-c2ccccc2)cs1` gave SARS PLpro yeast -5.9%, AMA1-RON2 inh -15.5%, Shiga toxin inh 30.7*, AmpC inh detg inconclusive, AmpC inh no detg -13.1% and CHX counter 18.7*.
Screening O=C(CCSCc1ccccc1F)NCCc1ccccc1 returned SARS PLpro yeast 0.0%, AMA1-RON2 inh -5.8%, Shiga toxin inh 21.4, AmpC inh detg 6.2%, AmpC inh no detg -19.7% and CHX counter 16.6*.
Screening CC(C)c1ccccc1NC(=S)NC1CCN(Cc2ccccc2)CC1 returned SARS PLpro yeast -27.5%, AMA1-RON2 inh -13.6%, Shiga toxin inh -12.4, AmpC inh detg 4.5%, AmpC inh no detg -15.1% and CHX counter -7.4.
For Cc1ccc(-n2nnnc2Sc2ccc(S(=O)(=O)NCCN(C)C)cc2[N+](=O)[O-])cc1 the results were SARS PLpro yeast inconclusive, AMA1-RON2 inh -4.5%, Shiga toxin inh 19.5, AmpC inh detg -11.3%, AmpC inh no detg 58.2% and CHX counter 15.1.
Screening CC(C)(C)n1ncc2c(=O)n(CC(=O)NCc3ccccc3)cnc21 returned SARS PLpro yeast -8.3%, AMA1-RON2 inh -11.5%, Shiga toxin inh 37.5*, AmpC inh detg -5.3%, AmpC inh no detg -5.2% and CHX counter 20.4*.
For Cc1ccc2nc(N/C(=N/S(=O)(=O)c3ccc(F)cc3)c3ccccc3)sc2c1 the results were SARS PLpro yeast -8.7%, AMA1-RON2 inh -0.6%, Shiga toxin inh 131.6*, AmpC inh detg -1.2%, AmpC inh no detg -34.4% and CHX counter 48.1*.
Screening COc1cc(CNc2ccc3[nH]c(=O)[nH]c3c2)cc(Cl)c1OCc1ccc(F)cc1 returned AmpC inh detg 5.7%.
For O=C(NC1CCCCC1)N(C1=NCCCCC1)c1ccc(Br)cc1 the results were SARS PLpro yeast -10.3%, AMA1-RON2 inh -1.7%, Shiga toxin inh 16.6, AmpC inh detg 7.6%, AmpC inh no detg -22.6% and CHX counter 6.4.
Screening COc1cc(C2C(C(=O)Nc3ccccc3)=C(C)Nc3nc(SCc4ccccc4F)nn32)cc(OC)c1OC (centres undefined) returned AmpC inh detg -1.1%.
For Cc1cccc(OCCn2c(=O)n(C)c3ccccc32)c1 the results were SARS PLpro yeast -9.0%, AMA1-RON2 inh 5.0%, Shiga toxin inh 115.1*, AmpC inh detg inconclusive, AmpC inh no detg 65.9% and CHX counter 66.6*.
